Reference: ChEMBL document CHEMBL1157539, “Thousands of chemical starting points for antimalarial lead identification” (Nature, 2010)

These molecules were tested on HepG2 (assay: GSK_TCMDC: Percent inhibition of human HepG2 cell line. Test compounds present at 10uM.).
Format: functional
For `Nc1nc(N)c2c(CCc3ccc(Cl)c(Cl)c3)cccc2n1`, the Inhibition was 51%.
Work on `Nc1ccc(-c2nc3cc(-c4ccc5[nH]c(-c6ccc(N)cc6)nc5c4)ccc3[nH]2)cc1` yielded an Inhibition of 45%.
`O=C(Nc1ccc(C(F)(F)F)cc1)c1cccc(S(=O)(=O)NC2CCN(Cc3ccccc3)C2)c1.O=C(O)C(F)(F)F` (centres undefined) showed an Inhibition of 39%.
`C=CCNS(=O)(=O)c1ccc(NC(=O)C(C)Oc2ccc([N+](=O)[O-])cc2)cc1` (centres undefined) showed an Inhibition of 14%.
With `Cl.Nc1c2c(nc3ccc(NC(=O)Cc4ccccc4)cc13)CCCC2` the Inhibition was 9%.
`Cc1ccccc1-c1cc(=O)c2cc(NC(=O)c3cccs3)ccc2o1` gave an Inhibition of 22%.
Molecule `O=C(/C=C/c1ccc(Cl)c(Cl)c1)NCCCCCN1CCCC(CNS(=O)(=O)c2cccc(C(F)(F)F)c2)C1` (centres undefined) has an Inhibition of 73%.
`CC(=O)N1N=C(c2ccc(Cl)cc2)Sc2c1nc(-c1ccccc1)n2C(C)=O` gave an Inhibition of 0%.
`Cn1cnnc1Sc1ccc(CN2CCOc3ccc(C4=CCCCC4)cc3C2)o1` gave an Inhibition of 1%.
Work on `COc1c(C2CCN(CCCCNC(=O)c3ccc(-c4ccc(C(=O)C(F)(F)F)cc4)cc3)CC2)ccc2c1CCCC2` yielded an Inhibition of 99%.
With `Cc1nc2ccc3ccc(CNc4ccc(C(=O)N[C@@H](CCC(=O)O)C(=O)N[C@@H](Cc5cccs5)C(=O)O)c(F)c4)cc3c2c(=O)[nH]1` the Inhibition was 43%.
For `COc1cc(Cc2cnc(N)nc2N)cc(OCCCN2C(=O)c3ccccc3C2=O)c1OC`, the Inhibition was 0%.
For `O=C(Nc1ccsc1C(=O)NC1CCCCC1)c1ccc(F)cc1`, the Inhibition was 3%.
`COc1ccc(CNC2CCN(C)CC2)cc1-c1ccc(OC)c(S(=O)(=O)NCc2ccccc2)c1.O=C(O)C(F)(F)F` gave an Inhibition of 10%.
